Experimental data reported in PubChem BioAssay (Tox21).
Records with an inconclusive call do not appear. Entries that show only a call come without a potency. Active and inactive are the calls of the source. The call rests on the fitted dose curve.

Tests used:
[1] = biological target: Acetylcholinesterase (Homo sapiens) (UniProt P22303); assay: Acetylcholinesterase (AChE) small molecule antagonists: colormetric cell-based qHTS assay (AID 1347395); further: nearly all actives have a fitted effect of over 30% in size
Acetylcholinesterase (Homo sapiens), sequence (P22303 whole entry, looked up): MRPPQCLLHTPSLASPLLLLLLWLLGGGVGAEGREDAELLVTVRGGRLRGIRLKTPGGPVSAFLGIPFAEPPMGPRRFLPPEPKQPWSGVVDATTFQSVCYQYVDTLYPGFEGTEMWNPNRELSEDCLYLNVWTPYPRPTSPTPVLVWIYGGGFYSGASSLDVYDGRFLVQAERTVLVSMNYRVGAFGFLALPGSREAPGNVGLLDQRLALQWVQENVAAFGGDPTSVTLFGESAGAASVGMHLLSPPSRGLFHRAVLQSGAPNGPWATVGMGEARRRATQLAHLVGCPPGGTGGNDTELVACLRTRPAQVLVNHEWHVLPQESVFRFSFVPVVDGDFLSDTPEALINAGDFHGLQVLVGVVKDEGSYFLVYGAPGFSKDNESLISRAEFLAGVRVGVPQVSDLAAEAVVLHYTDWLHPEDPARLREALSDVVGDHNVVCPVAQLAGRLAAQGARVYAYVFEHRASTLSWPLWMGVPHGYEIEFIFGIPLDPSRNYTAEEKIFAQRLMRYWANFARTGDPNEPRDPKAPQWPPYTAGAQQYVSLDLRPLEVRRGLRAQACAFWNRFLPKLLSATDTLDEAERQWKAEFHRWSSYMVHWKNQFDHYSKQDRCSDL
Procedure, shortened: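 Endogenous AChE of human neuroblastoma SH-SY5Y cells was measured with an Ellman-type DTNB/acetylthiocholine mix. Compound pretreatment lasted 30 min at 37 C; substrate reaction ran 90 min at 37 C.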

[2] = biological target: Acetylcholinesterase (Homo sapiens) (UniProt P22303); assay: Acetylcholinesterase (AChE) small molecule antagonists: enzyme-based qHTS assay (AID 1347397); details: Potency: AChE enzyme activity inhibition; outcome: AChE enzyme activity inhibition; further: nearly all actives have a fitted effect of over 55% in size
Procedure, shortened: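 Recombinant human AChE (50 mU/mL) preincubated with compound 30 min at room temperature; acetylthiocholine plus DTNB then added, and thiocholine formation read colorimetrically after 10 min at room temperature. DMSO served as vehicle control.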

[3] = biological target: Acetylcholinesterase (Homo sapiens) (UniProt P22303); assay: Acetylcholinesterase (AChE) small molecule antagonists: enzyme-based qHTS assay with human liver microsomes (AID 1347399); details: Potency: qHTS inhibition; outcome: qHTS inhibition; further: nearly all actives have a fitted effect of over 60% in size
Procedure, shortened: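 Recombinant human AChE (50 mU/mL in the enzyme mix) and human liver microsomes (0.25 mg/mL final) were preincubated with compound and NADPH (0.25 mg/mL final) for 30 min at 37 C. Acetylthiocholine/DTNB was then added; thiocholine was read colorimetrically after 10 min at room temperature.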
Potency means the concentration at half of the fitted maximal effect.

Q: Which results are given for `Cc1oc(=O)oc1COC(=O)[C@@H]1N2C(=O)[C@@H](NC(=O)[C@H](N)c3ccccc3)[C@H]2SC1(C)C`?
A: Potency [1]: inactive; Potency [2]: inactive; Potency [3]: inactive

Q: `CCCCCCCCCCCCCCN(CCO)CCO` was tested. Which Potency [1] did it give?
A: The Potency was “inactive”.

Q: What about the Potency [2] of the same compound?
A: Its Potency is “inactive”.

Q: What about the Potency [3] of the same compound?
A: Its Potency is “inactive”.

Q: For `CC1(C)CCC(C)(C)c2cc(NC(=O)c3ccc(C(=O)O)cc3)ccc21`, which Potency [1] is on record?
A: Its Potency is “inactive”.

Q: And the Potency [2]?
A: The Potency was “inactive”.

Q: And the Potency [3]?
A: Its Potency is “inactive”.

Q: For `O=C(CCN1CCC(c2ccccc2)C1)c1ccc2c(c1)OCCO2` (centres undefined), which Potency [1] is on record?
A: Its Potency is 30.9 µM (active).

Q: And the Potency [2]?
A: Its Potency is “inactive”.

Q: And the Potency [3]?
A: Its Potency is “inactive”.

Q: How did the Potency [1] turn out when `O=S(=O)(O)SSS(=O)(=O)O` was run?
A: The Potency was 71 µM (active).

Q: What about the Potency [2] of the same compound?
A: The Potency was 71 µM (active).

Q: And the Potency [3]?
A: Its Potency is 71 µM (active).

Q: `CC1(COc2ccc(CC3SC(=O)NC3=O)cc2)CCCCC1` (centres undefined) was tested. Which Potency [1] did it give?
A: The Potency was “inactive”.

Q: And the Potency [2]?
A: Its Potency is “inactive”.

Q: And the Potency [3]?
A: Its Potency is “inactive”.

Q: What does the source list for `O=C(O)CCCc1ccccc1`?
A: Potency [1]: inactive; Potency [2]: inactive; Potency [3]: inactive

Q: `CC(=O)[C@]1(O)Cc2c(O)c3c(c(O)c2[C@@H](O[C@H]2C[C@H](N)[C@H](O)[C@H](C)O2)C1)C(=O)c1ccccc1C3=O` was tested. Which Potency [1] did it give?
A: The Potency was 17.4 µM (active).

Q: What about the Potency [2] of the same compound?
A: The Potency was “inactive”.

Q: And the Potency [3]?
A: Its Potency is “inactive”.

Q: For `N#CSCC(=O)O`, which Potency [1] is on record?
A: The Potency was “inactive”.

Q: And the Potency [2]?
A: Its Potency is “inactive”.

Q: And the Potency [3]?
A: The Potency was “inactive”.

Q: With `CCCCCCCCCCCCN(CCO)CCO` as the compound, how does the Potency [1] read?
A: The Potency was “inactive”.

Q: And the Potency [2]?
A: The Potency was “inactive”.

Q: And the Potency [3]?
A: The Potency was “inactive”.

Q: What does the source list for `C=CCSCC1Nc2cc(Cl)c(S(N)(=O)=O)cc2S(=O)(=O)N1` (centres undefined)?
A: Potency [1]: inactive; Potency [2]: inactive; Potency [3]: inactive

Q: What does the source list for `O=C1CCc2cc(OCCCCc3nnnn3C3CCCCC3)ccc2N1`?
A: Potency [1]: 24.5 µM (active); Potency [2]: inactive; Potency [3]: inactive

Q: What does the source list for `FC1(F)C(F)(F)C(F)(F)C2(F)C(F)(C1(F)F)C(F)(F)C(F)(F)C1(F)C(F)(F)C(F)(F)C(F)(F)C(F)(F)C12F` (centres undefined)?
A: Potency [1]: inactive; Potency [2]: inactive; Potency [3]: inactive

Q: Which Potency [1] does the source give for `O=C(/C=C/c1ccccc1)NCCO` here?
A: The Potency was “inactive”.

Q: What about the Potency [2] of the same compound?
A: Its Potency is “inactive”.

Q: And the Potency [3]?
A: Its Potency is “inactive”.

Q: For `Cc1ccsc1/C=C/C1=NCCCN1C`, which Potency [1] is on record?
A: Its Potency is 17.4 µM (active).

Q: And the Potency [2]?
A: Its Potency is “inactive”.

Q: What about the Potency [3] of the same compound?
A: The Potency was “inactive”.

Q: `CC(CN)CC(C)(C)CCN` (centres undefined) was tested. Which Potency [1] did it give?
A: Its Potency is “inactive”.

Q: And the Potency [2]?
A: Its Potency is “inactive”.

Q: And the Potency [3]?
A: Its Potency is “inactive”.

Q: What does the source list for `CCN(CC)C(=O)c1cc(S(=O)(=O)Cc2ccccc2)c(N2CCC(c3ccccc3)CC2)cc1N(CC)CCN(C)C`?
A: Potency [1]: inactive; Potency [2]: inactive; Potency [3]: inactive

Q: How did the Potency [1] turn out when `Cc1cc(-c2ccccc2)nnc1NCCN1CCOCC1` was run?
A: Its Potency is “inactive”.

Q: What about the Potency [2] of the same compound?
A: The Potency was “inactive”.

Q: What about the Potency [3] of the same compound?
A: The Potency was “inactive”.

Q: For `COCC(=O)O[C@]1(CCN(C)CCCc2nc3ccccc3[nH]2)CCc2cc(F)ccc2[C@@H]1C(C)C`, which Potency [1] is on record?
A: Its Potency is “inactive”.

Q: What about the Potency [2] of the same compound?
A: Its Potency is “inactive”.

Q: What about the Potency [3] of the same compound?
A: The Potency was “inactive”.

Q: Which outcome [1] does the source give for `Cc1nccn1-c1ccc(Sc2cccc(C3(C(N)=O)CCOCC3)c2)cc1` here?
A: The outcome was “inactive”.

Q: What about the outcome [2] of the same compound?
A: Its outcome is “inactive”.

Q: What about the outcome [3] of the same compound?
A: Its outcome is “inactive”.

Q: What does the source list for `CN1C[C@H]2c3ccccc3Oc3ccc(Cl)cc3[C@@H]2C1`?
A: Potency [1]: inactive; Potency [2]: inactive; Potency [3]: inactive

Q: `CCCCC/C=C\C=C\C(=O)OCC` was tested. Which Potency [1] did it give?
A: Its Potency is “inactive”.

Q: And the Potency [2]?
A: The Potency was “inactive”.

Q: What about the Potency [3] of the same compound?
A: Its Potency is “inactive”.

Q: With `NC(=O)c1ncn([C@@H]2O[C@H](CO)[C@@H](O)[C@H]2O)c1O` as the compound, how does the Potency [1] read?
A: Its Potency is “inactive”.

Q: And the Potency [2]?
A: The Potency was “inactive”.

Q: And the Potency [3]?
A: The Potency was “inactive”.

Q: What does the source list for `CCCCCCCCCCCCSCCOCCO`?
A: Potency [1]: inactive; Potency [2]: inactive; Potency [3]: inactive

Q: `CN(C[C@@H](CC[N+]12CCC(C3CCCCC3)(CC1)CC2)c1ccc(Cl)c(Cl)c1)C(=O)c1cc(C(F)(F)F)cc(C(F)(F)F)c1` was tested. Which outcome [1] did it give?
A: Its outcome is “inactive”.

Q: What about the Potency [2] of the same compound?
A: The Potency was 7.96 µM (active).

Q: And the outcome [3]?
A: Its outcome is “inactive”.

Q: Which Potency [1] does the source give for `C[C@@H](CN(C)C)CN1c2ccccc2Sc2ccccc21` here?
A: Its Potency is “inactive”.

Q: What about the Potency [2] of the same compound?
A: Its Potency is “inactive”.

Q: What about the Potency [3] of the same compound?
A: Its Potency is “inactive”.

Q: `O=C1C=CC(=O)N1c1ccc(Cc2ccc(N3C(=O)C=CC3=O)cc2)cc1` was tested. Which Potency [1] did it give?
A: Its Potency is “inactive”.

Q: What about the Potency [2] of the same compound?
A: The Potency was “inactive”.

Q: And the Potency [3]?
A: Its Potency is “inactive”.

Q: With `Cc1cc(O)c2ccccc2c1O` as the compound, how does the Potency [1] read?
A: Its Potency is “inactive”.

Q: What about the Potency [2] of the same compound?
A: Its Potency is “inactive”.

Q: And the Potency [3]?
A: Its Potency is “inactive”.

Q: For `Oc1cc2ccccc2c2ccccc12`, which Potency [1] is on record?
A: Its Potency is “inactive”.

Q: What about the Potency [2] of the same compound?
A: Its Potency is “inactive”.

Q: What about the Potency [3] of the same compound?
A: The Potency was “inactive”.

Q: With `CC1=C(/C=C/C(C)=C/C=C/C(C)=C/C=O)C(C)(C)CCC1` as the compound, how does the Potency [1] read?
A: The Potency was “inactive”.

Q: What about the Potency [2] of the same compound?
A: The Potency was “inactive”.

Q: And the Potency [3]?
A: The Potency was “inactive”.

Q: What does the source list for `CC(C)(Cc1c[nH]c2ccccc12)NCC(O)COc1ccccc1C#N` (centres undefined)?
A: Potency [1]: inactive; Potency [2]: inactive; Potency [3]: inactive

Q: For `CCOC(=O)COc1ccc2c(c1)CC(NCC(O)c1cccc(Cl)c1)CC2` (centres undefined), which Potency [1] is on record?
A: Its Potency is “inactive”.

Q: What about the Potency [2] of the same compound?
A: Its Potency is “inactive”.

Q: What about the Potency [3] of the same compound?
A: Its Potency is “inactive”.

Q: How did the Potency [1] turn out when `C[C@@H](O)[C@H]1C(=O)N2C(C(=O)O)=C(S[C@@H]3CN[C@H](CNS(N)(=O)=O)C3)[C@H](C)[C@H]12` was run?
A: Its Potency is “inactive”.

Q: And the Potency [2]?
A: Its Potency is “inactive”.

Q: What about the Potency [3] of the same compound?
A: Its Potency is “inactive”.

Q: For `COc1ccc2nc(SCc3ncc(C)c(OC)c3C)[nH]c2c1`, which Potency [1] is on record?
A: The Potency was “inactive”.

Q: What about the Potency [2] of the same compound?
A: The Potency was “inactive”.

Q: And the Potency [3]?
A: The Potency was “inactive”.

Q: `O=C1CCCCCCCCCCCCCCCO1` was tested. Which Potency [1] did it give?
A: The Potency was “inactive”.

Q: What about the Potency [2] of the same compound?
A: The Potency was “inactive”.

Q: And the Potency [3]?
A: The Potency was “inactive”.

Q: What does the source list for `CCN(CCCCOC(=O)c1ccc(OC)c(OC)c1)C(C)Cc1ccc(OC)cc1` (centres undefined)?
A: Potency [1]: 17.4 µM (active); Potency [2]: inactive; Potency [3]: inactive

Q: `OCc1c[nH]c2ccccc12` was tested. Which Potency [1] did it give?
A: The Potency was “inactive”.

Q: What about the Potency [2] of the same compound?
A: Its Potency is “inactive”.

Q: What about the Potency [3] of the same compound?
A: The Potency was “inactive”.

Q: For `Nc1ccc(N=Nc2ccccc2)c(N)c1`, which Potency [1] is on record?
A: The Potency was “inactive”.

Q: And the Potency [2]?
A: The Potency was “inactive”.

Q: And the Potency [3]?
A: Its Potency is “inactive”.
